Most compounds without a hit are left out; they make up all but 2.8% or so of the library.
HEK293 viab = reduces viability of HEK-293 SNCA reporter cells; HEK-293-SNCA-luc viability, GF-AFC fluorescence, 24 h; Potency, µM (doses to about 57.1 µM), without a hit: top-dose activity change, negative = cytotoxicity, actives largely listed as cytotoxic; 0.12% of 150,000 active; AID 1671193;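 also: potency is read from the fitted curve at half-maximal effect; 0% = DMSO-treated cells and -100% = medium-only wells without cells; nearly all actives have a fitted effect of over 30% in size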
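HEK-293-SNCA-luc cells (1500/well) plated 24 h, then exposed 24 h to a dilution series; GF-AFC added 30 min at 37C, fluorescence 405/540 nm; normalised to medium-only and DMSO wells, Hill fit.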
SNCA expr inhib = SNCA gene expression inhibition; HEK-293 SNCA-luciferase knock-in, luminescence, 24 h; Potency, µM (series often up to 57.2 µM), for inactives: top-dose activity change, negative = inhibition, usual class: inhibitors; 0.17% of 140,000 active; AID 1671194;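 also: potency is read from the fitted curve at half-maximal effect; plate controls were DMSO cells for no effect and cell-free wells for full effect; nearly all actives have a fitted effect of over 45% in size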
KDM5B inhibitor = KDM5B demethylase inhibition; Q9UGL1; Potency, µM (series often up to 57.7 µM), actives largely listed as inhibitors; 2.6% of 220,000 active; KDM5B demethylase, FDH-coupled NADH fluorescence (FDH is formaldehyde dehydrogenase); also: potency is read from the fitted curve at half-maximal effect; 0% is about no effect; nearly all actives have a fitted effect of over 70% in size
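KDM5BΔAP (200 nM final) in 50 mM HEPES pH 7.5, 0.01% Tween-20 was preincubated 10 min at RT with compound over a concentration range. Substrate mix (H3K4me3 12.5 µM, α-KG 25 µM, Fe²⁺, ascorbate, NAD⁺, FDH) was added, and NADH fluorescence change over 30 min gave dose-response curves.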
IP6K1 inh = blocks human inositol hexakisphosphate kinase 1; Q92551; IP6K1 kinase, ADP-Glo luminescence, 2 h; stronger effect = lower value; activity change, % (series mostly up to about 58 µM); 0.81% of 140,000 active; AID 1645851; in the data active = activity change below about -25%; also: % is scaled to controls: 0 for no effect and ±100 for the full control effect
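ADP-Glo luminescence measures ADP made by human IP6K1 during a 2 h RT reaction with ATP/IP6 (mix at 1.3 mM/130 uM); top library doses 57.5 and 19.1 uM final.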
The depositor's hits bear a star; i = inactive; u = inconclusive; x = no result given; ! = a repeat was not active; [ ] = remark or other dose. Unless noted, calls follow the shape of the dose curve; as a rule, active = well fitted curve in the direction sought with a large enough effect; inconclusive = small, poorly fitted or top-dose-only effect, or another doubt; inactive = no such curve, though single readings can be large; an effect the other way counts as inactive or inconclusive.

SMILES | HEK293 viab | SNCA expr inhib | KDM5B inhibitor | IP6K1 inh
CNC(=O)c1cnn2ncccc12 | -1%[87.6 µM] | -9%[87.6 µM] | 32µM* | -4
O=C(Nc1ccc(S(=O)(=O)N(Cc2ccccc2)c2ccccc2)cc1)c1ccccc1F | -5% | -7% | i | 21
O=C(c1cc(Br)cn2ccnc12)N1CCOCC1 | 10%[87.6 µM] | 42%[87.6 µM] | 28µM*! | 11
COc1ccc(C2Cn3cnc(-c4nc(-c5ccc6c(c5)OCO6)no4)c3CO2)cc1 (configuration not stated) | -8% | 28% | 14µM* | -17
CCc1ccc(CNC(=O)c2cc3c(N4CCSCC4)nc(C)cn3n2)cc1 | 1% | -24% | 32µM* | 6
O=[S+]([O-])(NC1CCN(c2nc3ncccc3o2)CC1)c1cccs1 | 5% | -8% | 22µM* | -2
O=C(CCc1nc2ccc(Cl)cc2[nH]1)N1CCc2c(nc3cc(-c4ccccc4)[nH]n3c2=O)C1 | -8% | 8% | 32µM* | 13
COCCNC(=O)c1cc(NC(=O)C(C)C)cc2nc(C)ccc12 | 8% | -12% | 25µM* | 28
CC(C)(C)c1nnc([C@H]2CCN(Cc3cnc4ccccc4c3)C2)o1 | -14%[87.6 µM] | 11%[87.6 µM] | 35µM* | -1
O=C(O)Cn1ccc2cc(OCC3CCN(C(=O)OC4CCCC4)CC3)cnc21 | -11%[87.6 µM] | -22%[87.6 µM] | 35µM* | -2
COc1ccc(OCC2(C)COc3ccc(C(=O)Nc4ccc(OC)nc4)cc3N2)cc1 (configuration not stated) | u | u | 40µM* | 3
COc1ccc(-c2nc3cc(C)ccc3cc2CN2CCCC(OC)C2)cc1 (configuration not stated) | -12% | 9% | 25µM* | -3
Cc1cc(C)cc(NC(=O)CSc2nccn2-c2ccccc2)c1 | 7% | -6% | i | 21
Cc1cc(CN2CCC3(CC2)CN(C2CCC2)CC3CO)n(C)n1 (configuration not stated) | -4% | -29% | 18µM* | 5
Fc1ccc(-c2ccnc3ncnn23)cc1 | -7% | -17% | 28µM* | 9
CCOc1ccc(CC(=O)NC2CCN(c3cc(-c4ccc(F)cc4)[nH]n3)C2)cc1OCC (configuration not stated) | -22% | -5% | 8.9µM* | 1
CCOc1ccccc1CNC(=O)c1cc2n(n1)CC(c1ccc3c(c1)OCO3)OC2 (configuration not stated) | 8% | u | 32µM* | -15
COc1ccc(-c2cc3c(=O)n(CCNC(=O)c4sccc4C)ccn3n2)cc1 | -14% | 25% | 25µM* | -3
CN(Cc1ccccn1)c1ccc(-c2nc(Cc3ccc(F)cc3)no2)cn1 | -4% | 33% | u | 1
COCCNC(=O)C1COC2(CCN(C(=O)c3ccccc3F)CC2)N1C(=O)c1ccco1 (configuration not stated) | -16% | 6% | i | -6
COc1cccc(NC(=O)c2sc3nc4c(c(-c5ccco5)c3c2N)CCCCC4)c1 | x | x | i | x
COc1ccc(C2Cn3nnc(-c4noc(-c5ccc(C)cc5C)n4)c3CO2)cc1 (configuration not stated) | 10% | -8% | u | 2
Cc1cc(C)n2nc(C)c(C(=O)N[C@@H]3COCC[C@@H]3OCC3CC3)c2n1 | 7% | 1% | 22µM* | 10
Cc1ccc2c(C(=O)NCc3ccc(F)c(Cl)c3)cc(NC(=O)C(C)C)cc2n1 | 0% | 2% | u | 6
COc1ccc(-c2cc3nc4c(c(=O)n3[nH]2)CN(C(=O)CCCc2c[nH]c3ccccc23)CC4)cc1 | -7% | u | u | 21
SMILES | HEK293 viab | SNCA expr inhib | KDM5B inhibitor | IP6K1 inh
COc1ccc2c(c1)CCN=C2C[C@H]1CN(C(=O)c2cccnc2)CC[C@H]1CC(=O)O | 10%[87.6 µM] | 32%[87.6 µM] | 32µM* | 7
COc1ccc(C(=O)Nc2ccc3c(c2)CN(Cc2ccc(OC)cc2OC)C(=O)C(C)O3)cc1 (configuration not stated) | -15% | 5% | i | -6
O=C(O)c1cc(-c2ccccn2)nc2ccccc12 | x | x | i | x
COc1ccc(-c2cc3c(=O)n(CCNC(=O)c4ccoc4)ccn3n2)cc1 | -13% | 6% | 20µM* | 0
COc1ccc(-c2nc3scc(CCNS(=O)(=O)c4ccc(F)cc4F)n3n2)cc1OC | -18% | 19% | i | 4
Cc1cccc(CNC(=O)c2cc3c(N4CCSCC4)nc(C)cn3n2)c1 | 0% | -20% | u | 6
O=S(=O)(N[C@H]1CO[C@H]2[C@@H]1OC[C@@H]2Nc1nccc(-c2ccc3c(c2)OCO3)n1)c1ccc2ccccc2c1 | -16% | u | 28µM* | 2
CN(CC1COc2ccccc2O1)S(=O)(=O)N1CCOCC1 (configuration not stated) | x | x | i | x
O=C(CSc1oc(-c2ccco2)nc1S(=O)(=O)c1ccc(Br)cc1)c1ccccc1 | 4% | 2% | u | -28*
OCc1ccccc1CN1CCCC1 | x | x | i | x
COc1ccc(-c2cc3c(=O)n(CCNC(=O)c4ccco4)ccn3n2)cc1 | -8% | 26% | u | 5
O=C(O)c1ccc(Cc2ccccc2)o1 | x | x | i | x
Cc1nc(CN2Cc3nc(N(C)c4ccccc4)ccc3OCC2=O)cs1 | -10%[87.6 µM] | -21%[87.6 µM] | u | 2
O=C(Nc1cc(F)cc(F)c1)N1CCCC2(C1)Nc1cccnc1NC2=NC1CCCC1 (configuration not stated) | -14% | -17% | 14µM* | 0
Cc1cc(C)c(CNC(=O)c2cc(-c3ccnn3C)cc3c2OCCN3C(C)C)c(=O)[nH]1 | -1%[87.6 µM] | 13%[87.6 µM] | 35µM* | -16
COc1ccc(C[N+]2=C(N)N[C@@]3(C=C(C)Cn4c(=O)n(-c5ccccc5)c(=O)n43)C2)c(OC)c1 | x | x | i | x
CN1CCOC[C@H]2CCN(C(=O)c3cccc4[nH]ccc34)C[C@H]21 | -14% | -24% | 25µM* | 0
O=C(NC1CCCCC1)C1CCCN(S(=O)(=O)c2ccc(F)cc2)C1 (configuration not stated) | x | x | i | x
Cc1nc(N2CCOCC2)cc(N2CCN(C(=O)c3cccc(C(F)(F)F)c3)CC2)n1 | x | x | i | x
CCc1ccccc1NC(=O)C(C)n1c(=O)cc(C)c2c(C)nn(-c3ccccc3)c21 (configuration not stated) | -3% | 51% | i | -11
N#Cc1cccc(NC(=O)N2CC3(CCN(C(=O)c4cccc(F)c4)CC3)C2)c1 | 3% | 5% | x | x
CN(C)c1ncc2c(n1)C(C)(C(=O)Nc1ccccc1F)CCC2 (configuration not stated) | 3%[87.6 µM] | u | u | 1
CC#CC(=O)Nc1ccc2ncnc(Nc3cccc(Br)c3)c2c1 | u | x | x | 2
CCc1[nH]c2c(CNC(=O)C(C)O)cc(C)cc2c1C (configuration not stated) | 3% | 10% | 32µM* | -1
COC(=O)CNC(=O)c1nc(-c2cccc(C(F)(F)F)c2)c2cnccn12 | -24% | 50% | 28µM* | 0
